The source made the active and inactive calls. Unless noted, the rule behind the calls is not given here.
biological target: Homeobox protein Hox-A13 (Mus musculus) (UniProt Q62424); experiment: inhibitors of HoxA13-DNA binding, primary screen, biochemical, fluorescence polarization, labeled oligonucleotide (AID 1185); conditions: 15 min, higher = more signal, called active from +8 up or from −8 down
Sequence (Q62424 whole entry, looked up): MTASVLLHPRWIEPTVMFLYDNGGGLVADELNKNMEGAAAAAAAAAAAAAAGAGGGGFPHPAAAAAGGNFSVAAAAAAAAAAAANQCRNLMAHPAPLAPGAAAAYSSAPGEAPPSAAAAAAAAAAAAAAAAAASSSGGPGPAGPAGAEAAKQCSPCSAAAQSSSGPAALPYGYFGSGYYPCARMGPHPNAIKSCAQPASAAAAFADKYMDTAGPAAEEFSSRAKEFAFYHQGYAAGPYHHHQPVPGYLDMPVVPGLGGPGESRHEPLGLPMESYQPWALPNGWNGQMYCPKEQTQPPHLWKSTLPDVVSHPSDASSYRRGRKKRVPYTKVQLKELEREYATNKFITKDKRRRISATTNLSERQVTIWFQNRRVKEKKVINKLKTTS

SMILES	z-score
CC(C)NC(=O)[C@@]1(c2ccc([N+](=O)[O-])cc2)CC(=O)N(C2CCCCC2)[C@@H]1c1ccc(CO)cc1	-3.11 (inactive)
CCOC(=O)C[C@H]1[C@H](OC(=O)Cc2ccc3c(c2)OCO3)[C@@H](NC(=O)c2ccc3ccccc3n2)c2cc(OCCCO)ccc2N1C(=O)c1ccccc1	-2.41 (inactive)
O=c1cccc(-c2ccc([N+](=O)[O-])cc2)o1	-0.755 (inactive)
CC(C)N1C(=O)C[C@@](C(=O)O)(c2ccc([N+](=O)[O-])cc2)[C@H]1c1ccc(CO)cc1	-2.9 (inactive)
CCCCCCCCCC(O)C1C=CC2C(=O)N(c3ccccc3)C(=O)C2N1Nc1cc(OC)c(OC)c(OC)c1 (centres undefined)	-2.06 (inactive)
COC(=O)[C@@]1(Cc2ccc(OC)cc2)[C@H]2c3cc(C(=O)N(C)C)n(Cc4ccc(C)o4)c3C[C@H]2CN1C(=O)c1ccccc1	-4.5 (inactive)
[N-]=[N+]=Nc1ccccc1C[C@]1(C(=O)NCC(O)CO)COC(c2ccc(OCCCO)cc2)=N1 (some centres undefined)	-6.04 (inactive)

system: not listed separately; experiment: inhibitors of hydroxyurea-induced Chk1 phosphorylation, primary screen, imaging, HeLa, phospho-Chk1 antibody, percent positive cells (AID 1186); conditions: hydroxyurea-induced phospho-Chk1 immunofluorescence imaging, higher = more signal

SMILES	z-score
NC(=O)[C@@]1(Cc2ccccc2)COC(c2ccc(OCCCO)cc2)=N1	0.279 (inactive)
CCOC(=O)C[C@H]1[C@H](OC(=O)c2ccc(C(=O)c3ccccc3)cc2)[C@@H](NC(=O)c2ccc3ccccc3n2)c2cc(OCCCO)ccc2N1C(=O)Cc1ccc(OC)cc1	-0.824 (inactive)
COC(=O)[C@@H]1N=C(c2ccc(OCCCO)cc2)O[C@@H]1c1ccccc1	-0.4 (inactive)
CCOc1cc(C(O)C2C=CC3C(=O)NC(=O)C3N2Nc2ccc(Cl)cc2Cl)ccc1O (centres undefined)	0.394 (inactive)
CCOC(=O)C=Cc1cccc(C)c1O	-0.193 (inactive)
COC(=O)[C@@]1(Cc2ccc(OC)cc2)[C@H]2c3cc(C(=O)N4CCCC4)n(CCO)c3C[C@H]2CN1C(=O)c1ccccc1	1.33 (inactive)
CC1=C2[C@@H](CCc3ccccc3)OB(O)C[C@@H]2[C@@H]2C(=O)N(Cc3ccccc3)C(=O)[C@@H]2C1	0.235 (inactive)
C=CC[C@@H](OC(=O)Nc1ccc(SC)cc1)c1ccc(O)c(F)c1	-0.12 (inactive)
COCCCNC(=O)[C@@]1(CCC(=O)OC(C)(C)C)N=C(c2ccc(OCCCO)cc2)O[C@H]1c1ccccc1N=[N+]=[N-]	0.739 (inactive)
CCOC(=O)C[C@H]1[C@H](OC(=O)c2cc3ccccc3oc2=O)[C@@H](NC(=O)CC(C)C)c2cc(OCCCO)ccc2N1C(=O)c1ccc2ccccc2n1	-0.121 (inactive)
Cc1ccc(C(C)CC(O)C2C=CC3C(=O)N(c4ccccc4)C(=O)C3N2Nc2ccccc2)o1 (centres undefined)	-0.179 (inactive)
CN(C)c1ccc(C(O)C2C=CC3C(=O)NC(=O)C3N2Nc2ccccn2)cc1 (centres undefined)	0.431 (inactive)
CCCCN1CC=CC23O[C@@H]4/C=C\CCCOC(=O)C4[C@H]2C(=O)N(CCO)[C@@H]3C1=O (some centres undefined)	-0.302 (inactive)
COc1ccc([Si](C)(C)[C@@H]2[C@@H](CCO)O[C@]3(C(=O)N(Cc4ccccc4)c4ccc(N5C(=O)c6cccc7cccc5c67)cc43)[C@H]2C)cc1	-0.991 (inactive)
Oc1ccc2cc[n+](Cc3cc4c(cc3Br)OCO4)cc2c1	0.12 (inactive)
CCCNC(=O)[C@@H]1c2ccccc2C(=O)N(Cc2ccc(OC(F)(F)F)cc2)[C@H]1c1ccc(CO)cc1	-0.615 (inactive)
COCCOC(=O)N1C(=O)[C@@]2(c3cc(C#CC4=CCCCC4)ccc31)[C@H](c1ccccc1OCCO)N1[C@H](c3ccccc3)[C@H](c3ccccc3)OC(=O)[C@H]1[C@@H]2C(=O)NC[C@H](O)c1ccccc1	0.0064 (inactive)
O=C1N(CCS(=O)(=O)c2ccccc2)c2ccccc2[C@H]2OC(c3ccc(OCCCO)cc3)=N[C@@]12Cc1ccccc1	-0.37 (inactive)
[N-]=[N+]=Nc1ccccc1C[C@]1(C(=O)NCCN2CCOCC2)COC(c2ccc(OCCCO)cc2)=N1	-0.566 (inactive)
C=CC[C@@]1(C(=O)NCCCOC)N=C(c2ccc(OCCCO)cc2)O[C@@H]1c1ccccc1N=[N+]=[N-]	-0.679 (inactive)
COC(=O)C1=CC(CCCO)=CC(c2ccc(CN3CCCC3)cc2)N(Cc2cccc(OC(F)(F)F)c2)C=C1C(=O)OC (centres undefined)	-0.268 (inactive)
CCCC=C(CCC)[C@@H](NC(=O)c1cccs1)c1ccc(C(=O)OC)cc1	-0.255 (inactive)

Source: PubChem BioAssay
